Test results: PubChem BioAssay (NCATS)
Results filed as inconclusive are left out. The source made the active and inactive calls. Unless noted, calls come from the whole dose curve; as a rule, active = well fitted curve in the direction sought with a large enough effect; inconclusive = small, poorly fitted or top-dose-only effect, or another doubt; inactive = no such curve, though single readings can be large; an effect the other way counts as inactive or inconclusive.

Experiments:
[1] = Confirmation and Secondary Assay for Modulators of Hemoglobin Beta Chain Splicing at IVS2 654 locus (AID 910);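 note: HeLa cells stably carrying EGFP split by mutant beta-globin IVS2-654 intron; per-well total GFP intensity by laser scanning cytometry after 2-day treatment; % of control where 0% means no effect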
Summary of the method: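 Readout: per-well total peak green fluorescence (488 nm ex, 500–520 nm em) from objects 5–250 µm, reflecting correct splicing of an EGFP-654 reporter. Compounds were applied for 2 days at 37 °C to overnight-plated HeLa EGFP-654 cells; controls were DMSO and 500 nM IVS2-654 PNA.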

[2] = Confirmation and Secondary Assay for Modulators of Hemoglobin Beta Chain Splicing at IVS2 705 locus (AID 930);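 note: HeLa cells stably expressing the EGFP-705 splicing reporter; % of control where 0% means no effect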
Summary of the method: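 HeLa cells stably carrying EGFP interrupted by mutant beta-globin IVS2-705 intron (CMV-driven) were seeded at 500 cells/well, treated next day with compound for 2 days at 37C; corrected splicing restores EGFP, read as total peak GFP intensity per well.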

[3] = system: Zika virus NS2B-NS3 protease; assay: Primary screen GU AMC qHTS for Zika virus inhibitors (AID 1347154);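 note: 0% = no-inhibitor control and -100% = no-enzyme control; nearly all actives have a fitted effect of over 70% in size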
Summary of the method: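 Fluorogenic AMC-substrate cleavage by noncovalent NS2B-NS3 protease complex (25 nM, pH 8.0 Tris buffer with Tween 20) followed for 15 minutes at room temperature (~20% conversion). Percent inhibition from ex340/em450 signal change, fitted by 4-parameter Hill equation.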

[4] = biological target: Glucocorticoid receptor (Homo sapiens) (UniProt P04150); assay: GR-GFP Redistribution (AID 450;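 active = compounds whose dose series gives a full or clear partial fitted curve of increased nuclear translocation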; note: potency is the fitted concentration of half-maximal effect); conditions: U2OS GR-GFP nuclear translocation, laser cytometry, 2 h
Chain of Glucocorticoid receptor (Homo sapiens) (P04150 whole entry, looked up, the tested form may be a part): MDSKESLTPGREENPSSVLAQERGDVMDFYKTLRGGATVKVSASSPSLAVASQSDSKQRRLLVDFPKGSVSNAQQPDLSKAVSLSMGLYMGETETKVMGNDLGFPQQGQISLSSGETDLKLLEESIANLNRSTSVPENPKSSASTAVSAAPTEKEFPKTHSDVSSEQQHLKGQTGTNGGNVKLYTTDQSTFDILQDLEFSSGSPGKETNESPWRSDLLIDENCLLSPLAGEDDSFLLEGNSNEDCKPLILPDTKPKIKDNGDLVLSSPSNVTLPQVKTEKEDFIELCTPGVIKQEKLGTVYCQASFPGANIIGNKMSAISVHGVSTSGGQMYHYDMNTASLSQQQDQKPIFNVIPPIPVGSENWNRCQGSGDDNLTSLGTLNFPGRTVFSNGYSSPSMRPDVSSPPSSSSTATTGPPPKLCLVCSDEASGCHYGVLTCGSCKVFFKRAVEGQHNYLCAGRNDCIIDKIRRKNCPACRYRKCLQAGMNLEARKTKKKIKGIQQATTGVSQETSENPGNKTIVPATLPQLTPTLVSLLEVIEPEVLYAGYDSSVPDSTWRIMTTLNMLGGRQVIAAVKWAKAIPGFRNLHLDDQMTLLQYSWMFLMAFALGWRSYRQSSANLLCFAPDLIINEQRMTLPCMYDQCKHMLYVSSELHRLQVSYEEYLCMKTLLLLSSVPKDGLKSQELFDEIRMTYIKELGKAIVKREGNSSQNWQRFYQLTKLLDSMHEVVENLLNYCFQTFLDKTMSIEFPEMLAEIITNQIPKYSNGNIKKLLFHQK

[5] = biological target: Glucocorticoid receptor (Homo sapiens) (UniProt P04150); assay: GR-EFC Redistribution (AID 451; calls by dose curve; note: potency is the fitted concentration of half-maximal effect); conditions: CHO-K1 GR-EFC translocation, beta-gal luminescence, 2 h
Summary of the method: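 Translocation of GR-ED fusion to nuclear EA restores b-gal, read by luminescence after 1 h room-temperature detection. Engineered CHO-K1 biosensor cells, 1,000/well, exposed 2 h at 37 C to titrations up to 46 uM final.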

[6] = biological target: DNA dC->dU-editing enzyme APOBEC-3G (Homo sapiens) (UniProt Q9HC16); assay: qHTS for inhibitors of Vif-A3G interactions: Validation (AID 588379); note: 0% is about no effect
Chain of DNA dC->dU-editing enzyme APOBEC-3G (Homo sapiens) (Q9HC16 whole entry, looked up): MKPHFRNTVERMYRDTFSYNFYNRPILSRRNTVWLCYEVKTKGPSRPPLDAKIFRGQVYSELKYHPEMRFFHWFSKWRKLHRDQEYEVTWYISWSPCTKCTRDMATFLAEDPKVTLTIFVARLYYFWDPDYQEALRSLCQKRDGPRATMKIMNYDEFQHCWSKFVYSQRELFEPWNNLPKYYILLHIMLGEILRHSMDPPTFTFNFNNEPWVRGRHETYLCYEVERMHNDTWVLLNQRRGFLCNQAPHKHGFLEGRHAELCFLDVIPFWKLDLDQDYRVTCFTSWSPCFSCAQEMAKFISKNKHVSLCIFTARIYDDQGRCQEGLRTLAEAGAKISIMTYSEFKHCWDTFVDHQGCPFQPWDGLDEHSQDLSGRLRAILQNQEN
Summary of the method: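 Yellow fluorescence (Ex 488, Em 500-530) of Vif-coexpressing HeLa A3G-eYFP cells, scanned by Acumen cytometer, reports blocked A3G degradation. Cells plated at 700/well overnight at 37 deg C before compound addition, then a further overnight compound incubation at 37 deg C.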

[7] = biological target: Lysosomal acid glucosylceramidase (Homo sapiens) (UniProt P04062); assay: Glucocerebrosidase-p2 (AID 348; in the data active = potency below about 10 µM; note: potency is the fitted concentration of half-maximal effect); conditions: purified GBA, blue fluorogenic substrate, 40 min
Chain of Lysosomal acid glucosylceramidase (Homo sapiens) (P04062 whole entry, looked up): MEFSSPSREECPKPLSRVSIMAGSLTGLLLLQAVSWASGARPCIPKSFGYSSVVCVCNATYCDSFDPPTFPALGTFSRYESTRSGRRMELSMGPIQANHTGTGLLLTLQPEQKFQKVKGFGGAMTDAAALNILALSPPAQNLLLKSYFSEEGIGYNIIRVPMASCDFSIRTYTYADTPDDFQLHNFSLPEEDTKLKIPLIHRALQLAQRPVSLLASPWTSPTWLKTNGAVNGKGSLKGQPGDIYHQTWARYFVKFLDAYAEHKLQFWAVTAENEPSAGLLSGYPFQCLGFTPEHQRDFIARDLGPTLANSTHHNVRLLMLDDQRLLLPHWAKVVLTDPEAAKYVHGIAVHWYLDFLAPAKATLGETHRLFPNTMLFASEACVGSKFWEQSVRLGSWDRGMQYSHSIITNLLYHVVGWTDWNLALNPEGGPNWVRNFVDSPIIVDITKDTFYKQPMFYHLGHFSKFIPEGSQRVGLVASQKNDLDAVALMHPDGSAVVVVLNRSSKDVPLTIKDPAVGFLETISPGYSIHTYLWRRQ
Summary of the method: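 Normal human glucocerebrosidase (0.2 nM) with blue fluorogenic substrate (80 uM final) in citrate/phosphate pH 5.9 with 10mM sodium taurocholate, 0.01% tween-20; 40 min RT, NaOH/glycine stop; fluorescence Ex 365/Em 440; AC50 from a titration from 0.6 nM upwards.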

[8] = AP1 Signaling Pathway (AID 357; active = well fitted curve in either direction with a large enough effect, not every such curve was filed as active;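 note: ME-180 reporter cells stimulated with EGF at its EC50 level; % is set by controls: 0 for no effect and ±100 for the full control effect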); conditions: ME-180 (cervical carcinoma) AP-1-bla reporter, EGF-induced, beta-lactamase ratio, 5 h; at 7.69 µM (top of the series)
Summary of the method: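 In this screen, ME-180 cells in Opti-MEM with 0.5% dialyzed FBS received EC50 EGF and compound titrations for 5 h. AP-1 reporter beta-lactamase was detected via CCF4 ratio, giving AC50 for positive and negative modulators.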

[9] = biological target: Cytochrome P450 1A2 (Homo sapiens) (UniProt P05177); assay: p450-cyp1a2 (AID 410; calls by dose curve;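 note: -100% = full effect of reference inhibitor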)
Chain of Cytochrome P450 1A2 (Homo sapiens) (P05177 whole entry, looked up): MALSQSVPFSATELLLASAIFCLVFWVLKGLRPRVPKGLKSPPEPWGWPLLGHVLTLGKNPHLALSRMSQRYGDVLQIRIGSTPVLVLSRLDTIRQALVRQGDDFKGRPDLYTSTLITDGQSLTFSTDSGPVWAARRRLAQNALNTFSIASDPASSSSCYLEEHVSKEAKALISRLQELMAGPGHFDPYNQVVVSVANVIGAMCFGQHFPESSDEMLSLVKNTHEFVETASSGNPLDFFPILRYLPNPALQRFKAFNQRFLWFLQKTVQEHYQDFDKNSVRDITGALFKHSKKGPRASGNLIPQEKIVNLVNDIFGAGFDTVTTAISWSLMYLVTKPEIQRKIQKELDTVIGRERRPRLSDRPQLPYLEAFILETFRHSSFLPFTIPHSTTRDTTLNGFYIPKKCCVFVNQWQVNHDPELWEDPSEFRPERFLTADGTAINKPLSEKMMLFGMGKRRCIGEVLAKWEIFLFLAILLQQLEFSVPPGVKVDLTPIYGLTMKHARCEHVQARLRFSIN
Summary of the method: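 Read-out is luminescence from luciferin produced by CYP1A2 demethylation of Luciferin-ME (100uM, at Km). Detection reagent stopped the 60 min NADPH-dependent reaction; signals were normalized to 57 uM furafylline.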

[10] = NFAT Signaling Pathway (AID 444; active = well fitted curve in either direction with a large enough effect, not every such curve was filed as active;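 note: carbachol stimulus at about its EC50 of 1 µM final; % is set by controls: 0 for no effect and ±100 for the full control effect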); conditions: Jurkat NFAT-bla M1, carbachol, beta-lactamase ratio, 5 h; at 7.69 µM (top of the series)
Summary of the method: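 Read-out: CCF4 FRET ratio (460 nm/530 nm) after 1 h RT dye loading, used for %activity and AC50 from titration series. Cells: Jurkat NFAT-β-lactamase/M1 line, treated with compound plus 1 uM carbachol for 5 h, 37 °C.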

[11] = biological target: 3',5'-cyclic-AMP phosphodiesterase 4B (Homo sapiens) (UniProt Q07343); assay: qHTS Assay for Inhibitors of PDE-IV (AID 607; active = well fitted activation curve with a large enough effect in the main read-out, with a control signal flat, not every such curve was filed as active; note: % of control where 0% means no effect)
Chain of 3',5'-cyclic-AMP phosphodiesterase 4B (Homo sapiens) (Q07343 whole entry, looked up): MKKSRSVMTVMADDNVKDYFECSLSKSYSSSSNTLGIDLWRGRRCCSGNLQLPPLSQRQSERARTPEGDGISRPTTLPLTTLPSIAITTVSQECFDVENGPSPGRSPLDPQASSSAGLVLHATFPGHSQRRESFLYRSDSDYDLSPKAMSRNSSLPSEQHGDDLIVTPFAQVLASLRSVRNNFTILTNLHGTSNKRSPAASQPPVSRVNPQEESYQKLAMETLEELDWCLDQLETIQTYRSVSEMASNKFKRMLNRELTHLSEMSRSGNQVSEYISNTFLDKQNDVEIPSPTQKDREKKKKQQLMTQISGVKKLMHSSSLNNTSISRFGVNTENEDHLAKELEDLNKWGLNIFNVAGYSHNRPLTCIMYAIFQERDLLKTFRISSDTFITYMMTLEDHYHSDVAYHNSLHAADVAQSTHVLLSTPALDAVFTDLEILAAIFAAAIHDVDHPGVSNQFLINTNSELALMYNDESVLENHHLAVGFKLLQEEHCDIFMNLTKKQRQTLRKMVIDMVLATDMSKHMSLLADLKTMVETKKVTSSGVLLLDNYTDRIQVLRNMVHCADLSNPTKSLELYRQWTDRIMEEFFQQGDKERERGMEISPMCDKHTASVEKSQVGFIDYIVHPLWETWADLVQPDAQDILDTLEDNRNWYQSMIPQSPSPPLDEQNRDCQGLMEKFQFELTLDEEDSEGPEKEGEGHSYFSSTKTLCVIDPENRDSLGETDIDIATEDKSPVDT
Summary of the method: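 ACTOne HEK293 cells carry a modified cAMP-gated CNG channel and express endogenous PDE4; plated 1000 cells/well, compounds up to 22.9 uM final. Membrane-potential dye fluorescence (ex 535/em 590) was read; parental cells received 10 uM forskolin + 100 uM RO 20-1724.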

[12] = biological target: Cytochrome P450 3A4 (Homo sapiens) (UniProt P08684); assay: qHTS Assay for Activators of Cytochrome P450 3A4 (AID 885); note: nearly all actives have a fitted effect of over 65% in size
Chain of Cytochrome P450 3A4 (Homo sapiens) (P08684 whole entry, looked up): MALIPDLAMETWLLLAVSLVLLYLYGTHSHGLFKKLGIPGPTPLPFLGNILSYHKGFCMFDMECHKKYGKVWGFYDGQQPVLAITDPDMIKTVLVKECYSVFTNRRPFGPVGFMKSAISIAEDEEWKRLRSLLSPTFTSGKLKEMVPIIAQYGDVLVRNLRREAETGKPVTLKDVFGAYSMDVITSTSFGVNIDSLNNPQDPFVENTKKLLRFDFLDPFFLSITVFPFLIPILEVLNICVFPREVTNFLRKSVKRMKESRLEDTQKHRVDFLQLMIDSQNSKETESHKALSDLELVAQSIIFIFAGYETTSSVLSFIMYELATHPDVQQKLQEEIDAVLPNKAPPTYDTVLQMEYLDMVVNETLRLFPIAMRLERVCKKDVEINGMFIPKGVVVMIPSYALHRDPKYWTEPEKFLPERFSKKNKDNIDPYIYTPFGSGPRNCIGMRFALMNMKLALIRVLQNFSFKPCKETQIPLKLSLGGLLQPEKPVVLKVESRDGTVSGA
Summary of the method: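 CYP3A4 activity: Luciferin-PPXE O-dealkylation, 25uM substrate, 200mM KPO4, RT throughout. Read-out is luciferase luminescence; higher values reflect activation.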

[13] = Confirmatory screen GU Rhodamine qHTS for Zika virus inhibitors qHTS (AID 1347157); note: nearly all actives have a fitted effect of over 70% in size; note: potency is the fitted concentration of half-maximal effect;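 for activity change, negative = inhibition: plate controls were no-inhibitor wells for no effect and no-enzyme wells for full effect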
Summary of the method: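 A qHTS format was used, with compound concentrations ranging up to 114 microM. Each compound was preincubated with 25 nM NS2B-NS3 protease, and the substrate was then added at 1.5 microM. Curves were fitted with a 4-parameter Hill model.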

[14] = ZIKV-mCherry secondary qHTS for Zika virus inhibitors (AID 1347158); note: top concentration of the series differs between compounds
Summary of the method: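 This orthogonal imaging screen measured ZIKV-mCherry infection of Vero cells exposed to compound, MOI 1, 48-72 h. Percent infection came from segmented nuclei scored mCherry-positive above 3 SD of negative controls.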

[15] = Confirmatory screen NINDS Rhodamine qHTS for Zika virus inhibitors (AID 1347161); note: nearly all actives have a fitted effect of over 60% in size; note: potency is the fitted concentration of half-maximal effect;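 for activity change, negative = inhibition: purified Zika NS2B-NS3 protease with linked NS2B cofactor domain and Rhodamine110 peptide substrate; plate controls were no-inhibitor control for no effect and no-enzyme control for full effect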
Summary of the method: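 Single-chain NS2B-NS3 protease, 25 nM, pH 8.0; compounds preincubated 15 min. Activity: Rhodamine110 release from 1.5 microM substrate over 15 min, room temperature, data fitted to 4-parameter Hill.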

[16] = system: Zika virus NS2B-NS3 protease (linked); assay: 384 well plate NINDS AMC confirmatory qHTS for Zika virus inhibitors (AID 1347163); note: potency is the fitted concentration of half-maximal effect; nearly all actives have a fitted effect of over 50% in size
Summary of the method: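 Enzyme (5, 30 or 60 nM final) first met test compounds for ~15 min. The AMC-tagged peptide Ac-VKTGKR-AMC followed at 30 microM. Fluorescence was then recorded at 25 min and scaled against no-enzyme and no-inhibitor wells.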

[17] = biological target: Mitogen-activated protein kinase 10 (Mus musculus) (UniProt Q61831); assay: JNK3 AlphaScreen Assay (AID 530; active = well fitted curve in either direction with a large enough effect, not every such curve was filed as active;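 note: kinase came from lysate of stimulated human HepG2 cells; signal reports phosphorylation of biotinylated GST-cJun 1-79 at Ser73 with 10 µM ATP; % is set by controls: 0 for no effect and ±100 for the full control effect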)
Summary of the method: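 Kinase buffer: 20 mM Tris-HCl pH 7.6, 10 mM MgCl2, 1 mM DTT, 0.1 mM Na3VO4, 0.01% Tween-20; ATP 10 uM. Substrate biotin-GST-cJun(1-79), enzyme from activated HepG2 lysates. Detection by Ser73 phospho-antibody AlphaScreen.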

[18] = biological target: Cytochrome P450 3A4 (Homo sapiens) (UniProt P08684); assay: qHTS Assay for Inhibitors and Substrates of Cytochrome P450 3A4 (AID 884); note: nearly all actives have a fitted effect of over 50% in size; note: potency is the fitted concentration of half-maximal effect
Summary of the method: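 Luminescent readout of luciferin produced by CYP3A4 (20 nM) dealkylation of Luciferin-PPXE, 25 uM (its KM). NADPH-driven reaction ran 60 min at RT after 10 min compound preincubation; data scaled to 57 uM ketoconazole as 100% inhibition.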

[19] = biological target: Ubiquitin carboxyl-terminal hydrolase 1 (Homo sapiens) (UniProt O94782); assay: Inhibitors of USP1/UAF1: Pilot qHTS (AID 504865); note: nearly all actives have a fitted effect of over 35% in size; note: potency is the fitted concentration of half-maximal effect;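 for activity change, negative = inhibition: rhodamine fluorescence freed from ubiquitin-rhodamine substrate followed over time; top concentration of the series differs between compounds; % is set by controls: 0 for no effect and ±100 for the full control effect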
Chain of Ubiquitin carboxyl-terminal hydrolase 1 (Homo sapiens) (O94782 whole entry, looked up): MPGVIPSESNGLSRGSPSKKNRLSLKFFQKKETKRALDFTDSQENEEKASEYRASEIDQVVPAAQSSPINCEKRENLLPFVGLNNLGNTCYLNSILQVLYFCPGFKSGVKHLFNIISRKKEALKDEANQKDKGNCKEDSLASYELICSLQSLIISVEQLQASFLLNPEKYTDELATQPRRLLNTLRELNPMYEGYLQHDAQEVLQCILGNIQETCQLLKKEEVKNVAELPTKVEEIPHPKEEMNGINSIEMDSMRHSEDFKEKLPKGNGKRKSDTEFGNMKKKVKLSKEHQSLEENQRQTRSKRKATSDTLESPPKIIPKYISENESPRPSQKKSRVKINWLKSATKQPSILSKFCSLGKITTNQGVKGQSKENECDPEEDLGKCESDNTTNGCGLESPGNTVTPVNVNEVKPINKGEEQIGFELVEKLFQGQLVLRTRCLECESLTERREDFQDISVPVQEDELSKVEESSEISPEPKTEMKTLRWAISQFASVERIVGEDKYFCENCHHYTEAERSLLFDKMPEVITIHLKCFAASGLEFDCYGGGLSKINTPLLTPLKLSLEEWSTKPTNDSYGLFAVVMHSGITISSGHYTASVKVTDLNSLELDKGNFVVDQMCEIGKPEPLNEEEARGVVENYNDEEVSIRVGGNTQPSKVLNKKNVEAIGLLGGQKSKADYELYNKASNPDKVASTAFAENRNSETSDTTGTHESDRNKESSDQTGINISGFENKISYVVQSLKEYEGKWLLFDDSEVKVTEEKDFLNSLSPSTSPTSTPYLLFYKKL
Summary of the method: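 USP1/UAF1 complex at 1 nM preincubated 15 min at room temperature with compound, then Ub-Rho substrate added at 150 nM final. Fluorescence (480/540 nm) read kinetically in 50 mM HEPES pH 7.8, 0.5 mM EDTA, 1 mM TCEP, 0.1 mg/ml BSA, 0.01% Tween-20.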

[20] = biological target: Cytochrome P450 2D6 (Homo sapiens) (UniProt P10635); assay: qHTS Assay for Inhibitors and Substrates of Cytochrome P450 2D6 (AID 891); note: potency is the fitted concentration of half-maximal effect; nearly all actives have a fitted effect of over 60% in size
Chain of Cytochrome P450 2D6 (Homo sapiens) (P10635 whole entry, looked up): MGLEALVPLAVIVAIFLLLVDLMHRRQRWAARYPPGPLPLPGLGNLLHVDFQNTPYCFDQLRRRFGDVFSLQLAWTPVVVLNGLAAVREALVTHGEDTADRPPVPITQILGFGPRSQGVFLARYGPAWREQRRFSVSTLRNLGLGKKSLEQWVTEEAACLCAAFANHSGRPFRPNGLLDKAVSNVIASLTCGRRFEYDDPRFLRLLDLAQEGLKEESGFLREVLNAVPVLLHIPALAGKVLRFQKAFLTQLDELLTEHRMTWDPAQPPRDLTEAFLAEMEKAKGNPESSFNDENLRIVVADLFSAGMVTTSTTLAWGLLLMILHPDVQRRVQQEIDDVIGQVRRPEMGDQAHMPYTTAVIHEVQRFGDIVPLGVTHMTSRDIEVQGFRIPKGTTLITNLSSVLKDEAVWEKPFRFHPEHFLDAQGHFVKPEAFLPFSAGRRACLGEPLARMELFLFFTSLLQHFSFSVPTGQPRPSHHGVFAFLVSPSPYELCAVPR
Summary of the method: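 Luminescent read-out of luciferin formed by 5 nM human CYP2D6 demethylating 30 uM Luciferin-ME EGE (Km level) over 60 min at room temperature after NADPH regeneration addition. Data normalized to full inhibition by 1.43 uM quinidine.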

[21] = qHTS Assay for Lipid Storage Modulators (AID 1519; calls by dose curve); conditions: Drosophila S3 cells, BODIPY lipid droplet/cell ratio, laser cytometry, cells loaded with oleic acid
Summary of the method: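 Cells seeded at 5,000 per well were treated with compounds over a concentration series and loaded with oleic acid (400 uM, as added). Lipid droplet fluorescence (488 nm excitation, 500-530 nm channel) was read by laser-scanning cytometry and normalized to 20 uM Triacsin C.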

[22] = system: Zika virus NS2B-NS3 protease (linked construct); assay: 384 well plate NINDS Rhodamine confirmatory qHTS for Zika virus inhibitors (AID 1347164);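 note: fluorescence from protease cleavage of Ac-LKRR-rhodamine 110 substrate; top concentration of the series differs between compounds; plate controls were no-inhibitor control for no effect and no-enzyme control for full effect; nearly all actives have a fitted effect of over 65% in size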
Summary of the method: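 Linked NS2B-NS3 protease (final 5, 30 or 60 nM) preincubated ~15 minutes with compounds, then 10 microM Ac-LKRR-Rhodamine 110 added. Fluorescence (485/538 nm) read after 25 minutes at room temperature, normalized to no-enzyme and no-inhibitor controls.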

COc1ccc2cc(C(C)C(=O)O)ccc2c1 (centres undefined)
inactive: outcome [1] | outcome [2] | Potency [3]

COc1ccc2cccc(N3CCN(CCNC(=O)c4ccc(F)cc4)CC3)c2c1
inactive: Potency [4] > 46 µM | Potency [5] > 46 µM | Potency [6] | Potency [3]

O=C(O)c1c(Br)c(Br)c(Br)c(Br)c1C1c2ccc(O)cc2Oc2cc(O)ccc21
inactive: activity change, negative = inhibition [8] -20.1% | activity change, negative = inhibition [9] -6.8% [at 2.29 µM] | activity change, negative = inhibition [10] -6.47% | Potency [4] > 46 µM | Potency [5] > 9.22 µM | Potency [11] | activity change, positive = activation [12] -36% [at 11.4 µM] | Potency [14]
active: Potency [7] 7.36 µM | Potency [13] 12.6 µM | Potency [15] 0.891 µM | Potency [16] 14.1 µM

O=C1c2ccccc2C(Cc2ccncc2)(Cc2ccncc2)c2ccccc21
inactive: Potency [4] > 46 µM | Potency [5] > 46 µM | Potency [17] | Potency [12] | Potency [19] | Potency [6] | Potency [3]
active: Potency [18] 0.501 µM

c1cc2c3c(c1)c1c(n3CCNC2)CCCC1
inactive: Potency [4] > 46 µM | Potency [5] > 46 µM | Potency [19] | Potency [6] | Potency [3]

Cc1c[nH]c(=O)n(CCCN2CCN(c3ccccc3OCC(F)(F)F)CC2)c1=O
inactive: Potency [4] > 46 µM | Potency [5] > 46 µM | Potency [17] | Potency [11] | Potency [6] | Potency [3]

O=C1CC2(CCCC2)CC(=O)N1CCCCNC[C@H]1COc2ccccc2O1
inactive: Potency [4] > 46 µM | Potency [5] > 46 µM | Potency [17] | Potency [12] | Potency [19] | Potency [6] | Potency [3]
active: Potency [18] 0.631 µM | Potency [20] 5.01 µM

CCc1nn2c(=O)cc(COC(=O)c3ccccc3NC(=O)c3ccc(C(C)(C)C)cc3)nc2s1
inactive: Potency [13]

O=C(c1ccc(F)cc1)C1CCN(CCCCc2ccccc2)CC1
active: Potency [20] 0.0126 µM
inactive: Potency [4] > 46 µM | Potency [17] | Potency [18] | Potency [6] | Potency [3]

C[C@@]12CC[C@@H]3c4ccc(O)cc4C[C@H](CCCCCCCCCS(=O)CCCC(F)(F)C(F)(F)F)[C@H]3[C@@H]1CC[C@@H]2O (some centres undefined)
inactive: Potency [4] > 46 µM | Potency [5] > 46 µM | Potency [17] | Potency [11] | Potency [6] | Potency [3]

O=C(Nc1cccc(C(=O)OCc2cc(=O)n3nc(C4CC4)sc3n2)c1)c1cccc(Cl)c1
active: Potency [13] 56.2 µM
inactive: Potency [14]

CCCCCCCCCCCCCCCCCCc1ccc(C(=O)/C=C\C(=O)O)cc1
inactive: Potency [4] > 46 µM | Potency [5] > 46 µM | Potency [17] | Potency [6] | Potency [3]

O=c1c(O)cc(C2Oc3cc(O)cc(O)c3CC2O)cc2c(C3Oc4cc(O)cc(O)c4CC3O)cc(O)c(O)c12 (centres undefined)
13.9%: max response ([21]; measured here: cell count channel max response)
active: Potency [18] 15.8 µM | Potency [19] 35.5 µM | Potency [13] 12.6 µM | Potency [15] 20 µM | Potency [16] 7.94 µM
27.3%: max response ([21]; measured here: lipid channel max response)
inactive: Potency [12] | outcome [1] | outcome [2] | activity change, negative = inhibition ([21]; at 57.5 µM (top of the series)) 11.1% | Potency [14] | Potency [22]

O=C(Nc1ccc(C(=O)OCc2cc(=O)n3nc(C4CC4)sc3n2)cc1)c1cccc(F)c1
inactive: Potency [13]

CCOC(=O)c1ccc(NC(=O)c2nc(SCc3ccccc3F)ncc2Cl)cc1
inactive: Potency [13]

Cc1ccc(OCC(=O)Nc2ccccc2C(=O)OCc2cc(=O)n3nc(C4CC4)sc3n2)cc1
inactive: Potency [13] | Potency [15]

CCOC(=O)c1ccc(CN(Cc2ccc(F)cc2)S(=O)(=O)c2cc(C(=O)Nc3cccc(C(F)(F)F)c3)ccc2F)cc1
inactive: Potency [13] | Potency [15]

Cc1cccc(CCN2CCC(C(=O)c3ccc(NS(C)(=O)=O)cc3)CC2)n1
inactive: Potency [19] | Potency [6] | Potency [3]
